High-throughput results: PubChem BioAssay, several laboratories
Sampled rows, rich in hits. Any-hit rate of the full collection: about 7.2%.
Efflux pump mplx – inhibitors of Candida efflux pumps in yeast, primary screen, S. cerevisiae, Nile Red, multiplex. S. cerevisiae Candida pump triplex. hit rate 0.44% among 330,000. inhibition, % at 10 µM;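 active means plate passing quality check with inhibition over a set limit, or well fluorescence over plate mean plus 4 SD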;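 further: Nile Red retained in pooled yeast measured as flow cytometry median fluorescence; 0% = buffer negative control and 100% = Enniatin B positive control; higher means more Nile Red kept so more efflux inhibition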
SUMO Mot1 rescue – yeast Mot1-301 growth rescue at high temperature, primary screen, SUMOylation pathway inhibitor project, S. cerevisiae, ATP luminescence, 38.5C; S. cerevisiae Mot1-301 growth rescue; percent above DMSO median, 100 means doubled; growth rescue, % at 18.8 µM; hit rate 1% among 320,000;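 active means every valid replicate shows activation above 250% relative to neutral control wells; inactive means the rest, any valid replicate at or below 250%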;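 further: OY570 slx delta 5 strain wells were the positive control but not used for scaling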
A1 inh – caspase 3/7 activation in MEF A1-2A-BIM cells, primary screen, A1 inhibitor project, cell-based, luminescence, HTS | Caspase-Glo 3/7 luminescence, 3 h; percent of clofoctol response, vehicle zero | caspase activation, % (concentration not given with the values) | hit rate 0.066% among 330,000 | AID 2462, 2010;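 active means over half of replicate activation scores above 10%, or exactly half above 10 with the replicate mean above 10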
ALR H2O2 inh – inhibitors of human ALR sulfhydryl oxidase, primary screen, biochemical, H2O2 detection, HRP-luminol luminescence, single point; FAD-linked sulfhydryl oxidase ALR (Homo sapiens), P55789; purified ALR, DTT oxidation; inhibition, % (test concentration not listed); hit rate 3.8% among 290,000; AID 485317, 2010;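 active means mean replicate inhibition above about 79%, with every replicate also reaching it, limit read from the data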
AHR activator – AHR activators, primary screen, cell-based, luminescence, luciferase reporter, human. AHR-responsive luciferase reporter cells. AID 2796, 2010. activation, % at 5 µM. hit rate 2.5% among 320,000. Aryl hydrocarbon receptor (Homo sapiens), P35869; in the data active means activation above about 47%;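 further: 0% = vehicle wells and 100% = reference agonist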
Target sequence (P35869 whole entry, looked up): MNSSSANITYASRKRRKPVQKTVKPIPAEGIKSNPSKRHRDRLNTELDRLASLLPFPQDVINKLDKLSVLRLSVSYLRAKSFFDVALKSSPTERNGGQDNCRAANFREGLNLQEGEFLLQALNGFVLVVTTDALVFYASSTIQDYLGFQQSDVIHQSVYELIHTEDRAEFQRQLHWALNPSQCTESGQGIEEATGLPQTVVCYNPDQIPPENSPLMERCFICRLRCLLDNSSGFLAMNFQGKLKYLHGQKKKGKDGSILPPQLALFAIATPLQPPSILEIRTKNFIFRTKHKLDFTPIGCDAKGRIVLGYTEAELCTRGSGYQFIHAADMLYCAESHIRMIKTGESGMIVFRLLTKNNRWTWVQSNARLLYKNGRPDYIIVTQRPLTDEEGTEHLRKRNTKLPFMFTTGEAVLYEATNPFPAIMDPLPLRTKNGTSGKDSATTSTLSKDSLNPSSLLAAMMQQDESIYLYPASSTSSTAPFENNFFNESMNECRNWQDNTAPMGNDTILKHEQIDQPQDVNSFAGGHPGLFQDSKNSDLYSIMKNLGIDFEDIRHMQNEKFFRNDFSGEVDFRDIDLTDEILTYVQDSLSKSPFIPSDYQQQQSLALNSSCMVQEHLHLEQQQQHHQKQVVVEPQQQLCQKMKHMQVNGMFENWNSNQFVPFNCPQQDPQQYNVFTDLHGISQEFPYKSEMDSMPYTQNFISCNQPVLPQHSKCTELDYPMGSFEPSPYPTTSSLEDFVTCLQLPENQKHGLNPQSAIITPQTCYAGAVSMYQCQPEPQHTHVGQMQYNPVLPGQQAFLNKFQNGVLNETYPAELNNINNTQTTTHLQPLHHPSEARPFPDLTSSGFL
VLA-4 inh – inhibition in human VLA-4 binding assay, primary screen, VLA-4 allosteric modulator project, MLPCN library, flow cytometry, VLA-4 expressing cells. Integrin alpha-4 (Homo sapiens), P13612. ligand binding flow cytometry. inhibition, % (about 7 µM as worked out from the volumes in the protocol). hit rate 0.2% among 330,000; in the data active means inhibition above about 50%
AHR act cf – AHR activators, confirmation, cell-based, luminescence, luciferase reporter, human. shares compounds with AHR activator. human cells, AHR-responsive luciferase reporter. activation, % at 9 µM. hit rate 87% among 2,300; in the data active means activation above about 49%;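 further: HepG2 hepatoma cells carrying a DRE-driven firefly luciferase reporter; 0% = vehicle wells and 100% = reference agonist wells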
PXR counter – human PXR activators, counter-screen for AHR activator project, cell-based, luciferase luminescence; shares compounds with AHR activator; cell-based PXR reporter; activation, % at 11.6 µM; hit rate 88% among 2,300; AID 434939, 2010; in the data active means activation above about 11%;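 further: human hepatoma DPX-2 cells expressing full-length human PXR; 0% = DMSO and 100% = reference agonist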
Starred values were filed as active, the others as inactive; · = no result given.

SMILES	Efflux pump mplx	SUMO Mot1 rescue	A1 inh	ALR H2O2 inh	AHR activator	VLA-4 inh	AHR act cf	PXR counter
CC(=O)c1cccc(N2C(=NC(=O)C3CC3)SC3CS(=O)(=O)CC32)c1 (centres undefined)	0.1	-0.6	-0.1	0.7	3.0	22.8	·	·
O=C1c2ccccc2NC(c2ccc(Br)s2)N1O (centres undefined)	0.0	25.3	-0.7	1.9	79.9*	2.2	81.0*	24.7*
COc1ccc(Nc2nc(C)cc(C)c2C#N)cc1OC	0.2	-6.6	-0.4	-24.4	113.5*	43.7	58.8*	20.0*
COc1cccc(C(=O)NNC(=O)c2ccccc2-n2cccc2)c1	0.0	16.8	1.1	-3.6	10.3	-0.5	·	·
Cc1cc(NC(=O)COc2ccccc2)ccc1Cl	0.2	-3.8	-0.7	-2.7	-4.4	11.0	·	·
O=C(O)c1cc2c(cc1Br)OCCCO2	-0.2	-8.5	0.3	10.3	-0.7	-3.3	·	·
CCC(C)(C)n1nnnc1CN(Cc1ccco1)Cc1cc2cc3c(cc2[nH]c1=O)OCO3	0.0	7.4	0.2	·	107.3*	-1.4	85.8*	146.8*
O=C(CN(c1ccccc1)S(=O)(=O)c1ccccc1)Nc1ccccc1C(=O)NCc1ccco1	-0.2	3.3	0.5	-3.8	19.4	-5.2	·	·
CC(=O)N/N=C/c1cc(C(C)(C)C)cc(/C=N/NC(C)=O)c1O	-0.3	-1.5	0.6	7.5	81.6*	-30.1	82.9*	22.1*
COc1ccccc1NC(=O)c1ccc2c(c1)OCO2	0.2	3.5	-5.1	-24.2	129.1*	-1.3	104.6*	28.0*
COc1ccccc1NC(=O)c1cc(=O)[nH]c2ccccc12	0.0	-16.2	0.6	99.0*	80.2*	4.4	92.0*	15.6*
CC(=O)c1ccc(NC(=O)c2ccn(C(=O)OCC(C)C)n2)cc1	0.9	-14.3	-0.2	1.1	7.1	-2.1	·	·
O=C(NCCCN1CCOCC1)c1ccc2c(c1)N(Cc1ccccc1)C(=O)c1ccccc1S2	0.1	-11.2	0.7	1.2	0.6	21.2	·	·
CC1CCCCC12NC(=O)N(Cc1cc(=O)n3ccsc3n1)C2=O (centres undefined)	0.5	-4.6	0.2	-5.8	-1.6	-2.8	·	·
O=C(OCC(=O)N1CCCC1=O)c1cc(Cl)ccc1O	0.0	5.7	-0.4	-4.9	-1.0	6.8	·	·
Cc1sc2ncnc(NCCCn3ccnc3)c2c1C	0.0	-0.4	1.7	-9.0	127.1*	-3.6	102.4*	22.1*
CCOC(=O)c1ccccc1NC(=O)c1ccc2c(SCC(=O)O)c3c(nc2c1)CCCC3	0.1	11.6	0.1	8.7	3.2	5.2	·	·
COc1ccc(Cl)cc1Nc1nc(-c2sc(NC(=O)c3ccco3)nc2C)cs1	0.1	3.7	0.6	2.4	106.5*	-0.7	75.3*	20.6*
N#C/C(=C/c1ccccc1)c1nn(CCO)c(N)c1C#N	0.0	-10.1	-0.7	-3.3	119.9*	-2.4	90.7*	·
O=C(CCN1C(=O)/C(=C\c2cccc(Br)c2)SC1=S)N1CCOCC1	-0.1	18.8	0.9	9.5	-2.1	16.1	·	·
COc1ccccc1NC(=O)C(C)OC(=O)CCCN=C1NS(=O)(=O)c2ccccc21 (centres undefined)	-0.3	-4.3	-1.0	7.7	-1.6	3.0	·	·
O=C(N/N=C/c1sc(=O)[nH]c1-[n+]1ccc2ccccc2c1)c1ccccc1[O-]	-0.1	36.4	0.1	·	83.8*	13.8	71.3*	11.5*
Cc1ccc2c(c1)Oc1ccc([N+](=O)[O-])cc1C(=O)N2	-0.1	1.4	0.0	-6.3	88.0*	3.5	81.7*	67.6*
COc1ccc2cc(C(=O)NCCCN3CCCC3=O)[nH]c2c1	0.0	10.2	0.2	-9.4	12.2	-10.4	·	·
O=C(Nc1ccccc1C(=O)N/N=C/c1ccco1)c1ccc(F)cc1	0.1	-8.6	-3.8	56.5	200.4*	9.1	111.4*	12.3*
SMILES	Efflux pump mplx	SUMO Mot1 rescue	A1 inh	ALR H2O2 inh	AHR activator	VLA-4 inh	AHR act cf	PXR counter
O=c1c2ccccc2nc2oc3ccccc3n12	-0.1	-17.0	-6.7	4.4	94.5*	9.7	93.2*	16.6*
COCC(=O)N(Cc1nc2sc(C)c(C)c2c(=O)[nH]1)C1CCCCC1	0.1	-6.6	-0.3	-5.7	3.5	-2.6	·	·
COc1cc2c(cc1NC(=O)C(C)NCc1ccccc1)oc1ccccc12 (centres undefined)	-0.1	199.6	-0.6	-9.2	117.2*	-19.9	132.8*	89.7*
N#Cc1cc2c(cc1NC(=O)CCn1cnnn1)OCO2	0.2	-17.0	0.2	-11.1	5.6	3.8	·	·
CNc1sc(C(=O)c2ccccc2F)c(N)c1-c1nc2ccccc2s1	-0.1	-5.7	-1.8	90.9*	89.9*	-41.8	87.6*	48.0*
COCCCNC(=S)NNC(=O)c1cccnc1	0.0	35.0	-0.1	17.7	108.2*	30.2	32.8	6.5
O=[N+]([O-])c1cccc(NC(=S)N2CCc3ccccc3C2)c1	0.0	·	0.6	·	104.9*	27.0	91.9*	54.0*
CCC(=O)Nc1c(C(=O)Nc2ccc3c(c2)OCCO3)oc2ccccc12	0.1	221.7	-0.8	-6.2	87.3*	0.0	19.3	29.6*
COc1ccccc1NC(=O)C(=N\O)/C(C)=N/O	0.2	-4.1	-0.1	17.1	88.7*	9.0	115.7*	25.2*
CC(C)(C)n1nnnc1CN(Cc1ccco1)Cc1cc2cc3c(cc2[nH]c1=O)OCO3	-0.1	-8.3	0.5	5.3	111.4*	14.7	95.9*	197.0*
CN(C)c1cc(O)c(C(=S)Nc2ccccc2)c(N(C)C)c1	0.1	-10.3	1.1	-4.4	125.5*	7.7	101.9*	114.6*
Cc1c(-c2nc(-c3cccnc3)no2)cccc1[N+](=O)[O-]	0.1	327.3	-1.3	0.3	88.5*	8.0	119.0*	18.9*
CCn1c2ccccc2c2cc(NC(=O)COc3ccccc3)ccc21	-0.2	17.9	1.0	·	100.3*	33.5	88.9*	59.7*
COC(=O)Cn1c(C)c(/C=C/c2cc[n+](C)cc2)c2ccccc21	0.2	-5.0	-0.2	-16.7	·	-126.2	·	·
